# Source: PubChem BioAssay AID492954 (National Center for Advancing Translational Sciences (NCATS), 2010)
# Several values for one entry are separate records, joined by “and”; a condition that tells them apart may be missing. Equal values may be shown once. Results filed as inconclusive are left out. Activity calls are given as the source filed them. The call rests on the fitted dose curve.
# Assay: Mouse Th17 T cell differentiation assay for inhibitors of ROR gamma transcriptional activity
# Settings: mouse naive CD4 T cells Th17, IL17a-GFP flow cytometry; series mostly up to 20 µM
# From the text: NIH Molecular Libraries Probe Production Network [MLPCN] NIH Chemical Genomics Center [NCGC] MLPCN Grant: R03 DA026211-01 Assay Provider: Dan Littman, New York University Keywords: NIH Roadmap, MLPCN, MLI, MLSMR, qHTS, NCGC, qHTS, nuclear hormone receptor, retinoic acid-related orphan receptor, ROR gamma Assay Overview: The retinoic acid-related orphan receptor (ROR) gamma is a transcription factor that has a central role in the differentiation of Th17 cells, a subset of T helper cells that secrete the inflammatory cytokines IL-17a, IL-17f, and IL-22. Th17 cells have been implicated in graft versus host disease, autoimmune disease and asthma. ROR gamma is induced in naive T helper cells in the presence of TGF-beta combined with IL-6, IL-21, or IL-23, and thereafter directs the expression of the Th17 lineage cytokines. To confirm inhibition of ROR gamma, compounds were tested in a mouse Th17 T cell differentiation assay. Th17 differentiation was tracked by expression of a GFP reporter under the control of the endogenous IL-17a promoter using flow cytometry. Compounds that block ROR gamma activity prevent expression of the IL17a-GFP reporter.
# Assay Protocol Summary: Cells from lymph nodes and spleens derived from six to eight week old IL17a-GFP mice (Biocytogen LLC) were used for T cell purification. B220- cells were isolated on an autoMACS Pro with bead depletion of B220+ cells (Miltenyi). Naive CD4+ T cell were further purified as TCRb+CD8- DAPI- CD19- CD4+CD25- CD62L+CD44low/Int by cell sorting on a FACSAria (BD). Cells were cultivated in an incubator at 37 C and 5% CO2 in RPMI 1640 medium (Invitrogen) supplemented with 10% (vol/vol) heat-inactivated FBS (Hyclone), penicillin-streptomycin, 2 mM glutamine and 0.1 mM nonessential amino acids. Cells were seeded on day 0 at a density of 0.4x10^5 cells per ml in 96-well plates coated with anti-CD3e (5 ug/ml) and anti-CD28 (10 ug/ml). Cells were cultured for 4-5 days in Th17 (TGFb (0.3 ng/ml), IL6 (20 ng/ml), anti-IFN-g, and anti-IL-4) condition. At day 1, compounds dissolved in DMSO were added. GFP expression was assayed on day 4 or 5 with DAPI- and PECy7-conjugated CD4+ cells. An LSR II (BD Biosciences) and FlowJo software (Tree Star) were used for flow cytometry. Keywords: NIH Roadmap, MLPCN, MLI, MLSMR, qHTS, NCGC, qHTS, nuclear hormone receptor, retinoic acid-related orphan receptor, ROR gamma
row,SMILES,Potency
1,COc1cc(O)c(C(CC(=O)N2CC(C)OC(C)C2)c2ccc3c(c2)OCO3)c(OC)c1 (stereo not given),800 nM (active)
2,COc1cc(O)c(C(CC(=O)N2CC(C)CC(C)C2)c2ccc3c(c2)OCO3)c(OC)c1 (stereo not given),500 nM (active) and 700 nM (active)
3,COc1cc(OC)c(C(CC(=O)N2CC(C)CC(C)C2)c2ccc3c(c2)OCO3)c(OCC(N)=O)c1 (stereo not given),inactive
4,COc1cc(OC)c(C(CC(=O)N2CCCC(C)C2)c2ccc3c(c2)OCO3)c(OC)c1 (stereo not given),2000 nM (active)
5,COc1cccc(O)c1C(CC(=O)N1CCCC(C)C1)c1ccc2c(c1)OCO2 (stereo not given),inactive
6,COc1ccc(C(CC(=O)N2CCCC(C)C2)c2c(O)cc(OC)cc2OC)cc1 (stereo not given),5000 nM (active)
7,COc1cc(O)c(C(CC(=O)N2CC(C)CC(C)C2)c2ccc3c(c2)OCCO3)c(OC)c1 (stereo not given),300 nM (active)
8,COc1cc(O)c(C(CC(=O)N2CC(C)NC(C)C2)c2ccc3c(c2)OCO3)c(OC)c1 (stereo not given),inactive
9,COc1cc(O)c(C(CC(=O)N2CCCC(C)(C)C2)c2ccc3c(c2)OCO3)c(OC)c1 (stereo not given),6000 nM (active)
10,COc1cc(O)c(C(CC(=O)N2CC(C)CC(C)C2)c2ccc(O)cc2)c(OC)c1 (stereo not given),300 nM (active)
11,COc1cc(O)c(C(CC(=O)N2CCCC(C)C2)c2ccccc2)c(OC)c1 (stereo not given),inactive
12,COc1cc(O)c(C(CC(=O)N2CCC(C)CC2)c2ccc3c(c2)OCO3)c(OC)c1 (stereo not given),inactive
13,COc1cc(O)c(C(CC(=O)N2CCCC(C(F)(F)F)C2)c2ccc3c(c2)OCO3)c(OC)c1 (stereo not given),7000 nM (active)
14,COc1ccc(C(CC(=O)N2CCCC(C)C2)c2c(O)cc(OC)cc2OC)c(OC)c1 (stereo not given),inactive
15,COc1cc(O)c(C(CC(=O)N2CC(C)CC(C)C2)c2ccc(C)cc2)c(OC)c1 (stereo not given),500 nM (active)
16,COCOc1cc(OC)cc(OC)c1C(CC(=O)N1CC(C)CC(C)C1)c1ccc2c(c1)OCO2 (stereo not given),1000 nM (active)
17,COc1cc(O)c(C(CC(=O)N2CCCC(C)C2)c2cccs2)c(OC)c1 (stereo not given),6000 nM (active)
18,COc1ccc(C(CC(=O)N2CC(C)CC(C)C2)c2c(O)cc(OC)cc2OC)cc1 (stereo not given),400 nM (active)
19,COc1cc(O)c(C(CC(=O)N2C[C@H](C)C[C@H](C)C2)c2ccc3c(c2)OCO3)c(OC)c1 (stereo not given in full),400 nM (active)
20,COc1cc(O)c(C(CC(=O)N2CC(C)CC(C)C2)c2ccc(N(C)C)cc2)c(OC)c1 (stereo not given),400 nM (active)
21,COc1cc(OC)c(C(CC(=O)N2CC(C)CC(C)C2)c2ccc3c(c2)OCO3)c(OCC#N)c1 (stereo not given),3000 nM (active)
22,COc1cc(OC)c(C(CC(=O)N2CC(C)CC(C)C2)c2ccc3c(c2)OCO3)c(OC)c1 (stereo not given),800 nM (active)
23,COc1ccc(C(CC(=O)N2CCCC(C)C2)c2ccc3c(c2)OCO3)c(O)c1 (stereo not given),inactive
24,COc1cc(O)c(C(CC(=O)N2CCCC(C)C2)c2ccc(C)cc2)c(OC)c1 (stereo not given),4000 nM (active)
25,COc1cc(O)c(C(CC(=O)N2CCCC(C)C2)c2ccccc2C)c(OC)c1 (stereo not given),inactive
